Source: PubChem
Hits are enriched below; roughly 4.8% of the tested compounds scored in any of these assays.
ATXN2 expr inh: reduces ATXN2 reporter expression in HEK-293 cells; AID 1745845; actives 0.72% (n = 360,000); HEK-293 ATXN2-luciferase reporter, luminescence, 24 h; Potency, µM (doses to about 57 µM), actives largely listed as inhibitors; also: nearly all actives have a fitted effect of over 55% in size
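qHTS (up to 57 uM final) was run with 24 h compound exposure of reporter cells at 37 °C. Each well was multiplexed: SteadyGlo luminescence measured ATXN2-luciferase expression after a fluorogenic Gly-Phe-AFC viability readout (25 uM final).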
D3 antag: blocks the human D3 dopamine receptor | P35462 | D3R cells, DiscoveRx beta-arrestin luminescence, antagonist mode; stronger effect = lower value | max response, negative = inhibition, % | actives 2.5% (n = 360,000) | AID 652054; in the data active = max response below about -50%; inconclusive = no clear call, values can overlap the other calls
Target sequence (P35462 whole entry, looked up): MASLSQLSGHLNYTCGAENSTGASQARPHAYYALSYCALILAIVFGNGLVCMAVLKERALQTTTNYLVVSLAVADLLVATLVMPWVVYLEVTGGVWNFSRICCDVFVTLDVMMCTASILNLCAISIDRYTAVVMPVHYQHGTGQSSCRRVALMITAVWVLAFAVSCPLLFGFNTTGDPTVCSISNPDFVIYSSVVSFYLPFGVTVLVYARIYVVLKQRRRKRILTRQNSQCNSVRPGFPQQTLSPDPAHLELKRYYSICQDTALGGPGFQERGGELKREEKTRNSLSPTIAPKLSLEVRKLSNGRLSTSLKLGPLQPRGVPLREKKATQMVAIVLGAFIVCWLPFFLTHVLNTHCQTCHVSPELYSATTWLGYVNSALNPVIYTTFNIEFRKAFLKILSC
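Cells plated overnight at 1500 cells/well, then exposed to library compounds with dopamine controls for 90 minutes at 37 degrees C. DiscoveRx reagent added for 30–60 minutes at room temperature; luminescence read, quantitative HTS format.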
DRD3 agonist: agonists of human D3 dopamine receptor; P35462; D3R DiscoveRx beta-arrestin cells, luminescence, 90 min; max activation, %; actives 0.58% (n = 410,000); in the data active = max activation above about 30%
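Agonist mode: compounds and dopamine controls were applied to plated cells for 90 min at 37 degrees C after an overnight attachment at 1500 cells/well. Luminescent read-out followed 30 - 60 minutes at room temperature with DiscoveRx detection reagent.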
HepG2 viability: HepG2 cytotoxicity, counter-screen for TGF-b inhibitors; HepG2 CAGA-GFP viability, ATP luminescence, 18 h; Potency, µM (highest dose often 46.1 µM), hits mostly cytotoxic; actives 0.76% (n = 410,000); AID 588856
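HepG2 CAGA-GFP cells (1000/well, DMEM with 1% FBS) received compound, then TGF-beta at 500 pg/mL final, and were incubated 18 hours at 37 degrees C. Viability was read by CellTiter-Glo luminescence. Media-only wells were set as complete cell-killing and DMSO as no toxicity.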
ATXN viability: viability counter-screen for ATXN expression inhibitors; actives 0.49% (n = 400,000); AID 651635; Potency, µM (doses to about 56.7 µM), most hits filed as cytotoxic; S2 cells (HEK-293 line with an ATXN2-luciferase reporter) viability, CellTiter-Fluor protease fluorescence, 24 h; also: nearly all actives have a fitted effect of over 40% in size
TGFb inhibitor: blocks TGF-b signaling. HepG2 CAGA-GFP TGF-b/SMAD3 reporter, GFP fluorescence, 18 h; TGF-beta stimulated, 500 pg/mL final. Potency, µM (series often up to 46.1 µM), most hits filed as inhibitors. actives 1.2% (n = 410,000). AID 588855; also: nearly all actives have a fitted effect of over 65% in size
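Read-out: total well GFP (ex488/em500-530) summed from mean per-cell fluorescence. Cells: HEPG2 CAGA-GFP, 1% FBS DMEM, 18 h at 37 degrees C with 500 pg/mL final TGF-beta. Unstimulated wells served as the full-inhibition control; stimulated DMSO wells = 0%.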
Hits are given with their value; – = inactive; ? = inconclusive; · = not tested or not shown; ! = a repeat was not active. Unless noted, calls follow the shape of the dose curve; as a rule, active = well fitted curve in the direction sought with a large enough effect; inconclusive = small, poorly fitted or top-dose-only effect, or another doubt; inactive = no such curve, though single readings can be large; an effect the other way counts as inactive or inconclusive.

SMILES	ATXN2 expr inh	D3 antag	DRD3 agonist	HepG2 viability	ATXN viability	TGFb inhibitor
Cc1ccc(C)c(S(=O)(=O)c2nnn3c2nc(N2CCCCC2)c2sccc23)c1	·	·	–	–	·	?
CC(C)(CO)NC(=O)c1cnn(-c2ncc3c(n2)-c2ccccc2CC3)c1C1CC1	·	·	·	·	–	·
COCCCNc1ncnc2sc(C(=O)N3CCCCC3)c(C)c12	·	·	·	·	–	·
COc1ccc(C2(CNC(=O)C(=O)Nc3ccc(F)cc3)CCCC2)cc1OC	–	·	–	–	–	–
CN(C)S(=O)(=O)c1ccc2c(c1)/C(=C/c1cc3c([nH]1)CCCC3)C(=O)N2	–	-86	–	–	?	–
CCOC(=O)C1CCN(Cc2cnc(Oc3ccc(C(C)(C)C)cc3)s2)CC1	–	-93.2	–	–	–	–
C=CC(=O)Nc1sc2c(c1C(N)=O)CCCC2	?	–	–	–	?	16µM
O=c1c2ccccc2nc(/C=C/c2ccc([N+](=O)[O-])cc2)n1CCCO	–	–	–	–	–	–
C/C(=C\c1ccccc1)CN1CCN(c2cccc(Cl)c2)CC1	–	-137.1	–	–	–	–
Cc1cc(Nc2cccc(C(F)(F)F)c2)nc2ccc(NC(=O)c3cncc(Br)c3)cc12	·	·	–	10µM	·	?
COc1ccc2cc1Oc1cc3c(cc1OC)CC[N+](C)(C)[C@H]3Cc1ccc(cc1)Oc1c(OC)c(OC)cc3c1[C@@H](C2)[N+](C)(C)CC3	–	·	–	·	–	·
O=C(Nc1nc2n(n1)C(c1ccc(F)cc1)C=C(c1ccc(Cl)cc1)N2)c1ccc([N+](=O)[O-])cc1 (configuration not stated)	–	·	–	–	–	–
Cc1cc(C(=O)NCCN2CCN(c3cccc(Cl)c3)CC2)n(-c2ccccc2)n1	–	?	–	–	?	?
CS(=O)(=O)N1CCN(S(=O)(=O)c2ccccc2[N+](=O)[O-])CC1	–	–	–	–	–	–
CNc1ccc(/C=C/c2ccnc3ccccc23)cc1	·	·	·	–	·	–
Cc1cc(C)cc(NC(=O)c2sc3nc[nH]c(=O)c3c2C)c1	·	·	–	–	·	?
COc1ccc(CN2CCN(C(=O)c3ccco3)CC2)cc1OCc1ccccc1	–	–	–	–	–	–
O=C1NC2CCCCC2C(=O)N1OS(=O)(=O)c1ccccc1 (configuration not stated)	?	–	–	–	15.8µM	–
C=C1C=C(C)n2ncc(C(=O)NCCCCCC)c2N1	·	·	·	–	·	–
Cc1nc2ccccc2n1CC(=O)NCc1ccccc1	–	-50	–	–	–	–
Cc1cc(O)c(C(C)C)cc1NC(=S)Nc1cc(C(C)C)c(O)cc1C	?	–	–	–	?	10µM
Cc1[nH]c2ccccc2c(=O)c1CN1CCCCCC1	–	–	–	–	–	–
O=C(c1cncc(Br)c1)N1CCC(N2CCCC2)CC1	–	·	·	·	·	·
Cc1c(C)c2c(c(C)c1OC(=O)CCC(=O)OCCO)CC[C@@](C)(CCC[C@H](C)CCC[C@H](C)CCCC(C)C)O2	–	·	–	·	?	·
Fc1ccc2[nH]c3c(N4CCN(c5ccccc5)CC4)ncnc3c2c1	?	–	–	–	?	?
SMILES	ATXN2 expr inh	D3 antag	DRD3 agonist	HepG2 viability	ATXN viability	TGFb inhibitor
CCSc1nnc(NC(=O)NC(C)(C(F)(F)F)C(F)(F)F)s1	–	–	–	–	–	?
COc1cccc(C(c2nnnn2C2CCCCC2)N2CCN(C/C=C/c3ccccc3)CC2)c1OC (configuration not stated)	?	-118	–	–	?	?
CCN1CCN(Cc2ccc(NC(=O)c3ccc(C)c(NC(=O)c4cc(-c5ccc(Br)cc5)n[nH]4)c3)cc2C(F)(F)F)CC1	31.6µM	–	–	–	25.1µM	?
O=C(NCc1cccnc1)c1nc(-c2ccc(C(F)(F)F)cc2)no1	–	-59.1	–	–	–	–
c1cc(CN2CCCCC2)cc(OCCCNc2nc3ccccc3s2)c1	?	-75	–	–	?	?
O=C(NCCO)c1cn(C2CCN(Cc3c(F)cccc3Cl)CC2)nn1	·	·	·	·	–	·
Oc1c(C=NCc2ccncc2)sc2ccccc12	–	-100.5	–	–	–	–
CCC1=C(c2ccc(C)cc2)S(=O)(=O)N=C1N1CCC(C(=O)NCCc2ccc(Cl)cc2)CC1	·	·	–	–	·	13µM
O=[N+]([O-])c1ccc(S(=O)(=O)N2CCN(C3CCN(Cc4ccccc4)CC3)CC2)cc1	–	?	–	–	–	–
Cc1ccc(CSc2nc3ccc(NC(=O)COc4ccccc4)cc3s2)cc1	–	·	–	–	?	–
COC(=O)CN1C(=O)[C@H]2[C@@H](c3ccc(C)o3)N3C(=O)CN(Cc4ccccn4)C(=O)[C@@]3(Cc3ccccc3)[C@H]2C1=O	–	–	39.1	–	–	–
CCOC(=O)N1CCc2c(sc3c2c(=O)n(Cc2ccccc2)c(=O)n3Cc2ccccc2Cl)C1	·	·	–	–	·	–
CCCCN(C(C)=O)c1ccc2c(c1)C1CC2CCN1C(=O)OCc1ccccc1 (configuration not stated)	?	–	–	–	?	13µM
Brc1ccccc1OCCCN1CCCCCC1	–	-82	–	–	–	–
C[C@@H]1CN([C@H](C)CO)C(=O)c2c(c3ccccc3n2C)-c2ccccc2CO[C@H]1CN(C)Cc1ccc(Oc2ccccc2)cc1	?	–	–	–	?	16µM
Oc1ccc(C2CCN(c3ccnc4ccccc34)CC2)cc1O	–	·	·	·	·	·
COc1ccc(OCCCN2CCc3ccccc3C2)cc1	–	-109.3	–	–	–	–
O=C(Cn1nc(-c2ccc(Cl)cc2)c2ccccc2c1=O)Nc1cccc(Br)c1	–	·	–	–	–	–
C#CCSc1nc(Cc2ccc(Cl)cc2)nc2ccccc12	–	–	48	–	–	–
O=C(CSc1n[nH]c(-c2ccncc2)n1)c1cccc([N+](=O)[O-])c1	–	-69.1	–	–	–	–
C#CCN(Cc1ccc(OC)cc1)S(=O)(=O)C=C	·	·	·	–	·	–
Cc1ccc(Cn2c(C)c(CNCc3ccccc3F)c(C(=O)O)c2C)cc1	–	·	–	–	–	?
COc1cccc(C2=NS(=O)(=O)N(C)C(C(=O)Nc3ccccc3SC)=C2)c1	–	·	–	–	–	–
CCCNS(=O)(=O)Nc1ncnc(OCCOc2ncc(Br)cn2)c1-c1ccc(Br)cc1	–	·	·	·	·	·
CC(=O)Nc1ccc(NC(=O)CCc2c(C)nc3c(c(C)nn3-c3ccc(C)cc3)c2C)cc1	·	·	–	–	·	·
